This note sets out measurements from PubChem BioAssay (EPA / NIEHS).

In general, AC50 refers to the concentration at which the activity in the assay is half-maximal.

The nature of assay [1]: ATG_E_Box_CIS: Attagene CIS-FACTORIAL HepG2 Assay for human Enhancer Box (E-box) (AID 2282936). The following applies: HepG2 E-box cis-reporter transcription, actives raise or lower the signal. In outline:
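Measured 24 h post-dosing in HepG2 cells transfected with multiple cis-regulated reporter units, signal being reporter mRNA induction detected by fluorescent RT-PCR with capillary electrophoresis; gain or loss fitted against DMSO.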

Assay [2] is described as follows: ATG_EGR_CIS: Attagene CIS-FACTORIAL HepG2 Assay for human Early Growth Response 1 (EGR1) (AID 2282938). The conditions noted are these: HepG2 Attagene CIS-FACTORIAL EGR reporter mRNA; actives raise or lower the signal. The method, boiled down: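 Multiplexed cis-reporter system in human hepatoma HepG2 cells, transiently transfected. Cells are dosed for 24 h; reporter transcripts are amplified, fluorescently tagged and sized by capillary electrophoresis, with DMSO as negative control.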

Assay [3] is described as follows: ATG_Ets_CIS: Attagene CIS-FACTORIAL HepG2 Assay for human Erythroblast Transformation Specific (ETS) (AID 2282941). The conditions noted are these: HepG2 ETS cis-reporter transcription, actives raise or lower the signal. The method, boiled down:
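Endogenous transcription factor activity read as reporter mRNA via RT-PCR and capillary electrophoresis, with gain or loss fitted bidirectionally against DMSO. Human HepG2 liver cells, transiently transfected CIS reporter constructs, 24 h exposure.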

The target of assay [4] is Hepatocyte nuclear factor 3-beta (Homo sapiens) (UniProt Q9Y261). The assay can be described thus: ATG_FoxA2_CIS: Attagene CIS-FACTORIAL HepG2 Assay for human Forkhead box A2 (FOXA2) (AID 2282942). The conditions noted are these: HepG2 cis-reporter transcription factor activity, 24 h; actives raise or lower the signal. The method, boiled down:
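Multiplexed cis-element reporter assay in transiently transfected HepG2. Twenty-four hours post-dosing, RNA was reverse-transcribed, amplified, FAM-labelled, HpaI-digested and separated by CE. Activity gain or loss relative to DMSO.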

Assay [5] in a line: ATG_FoxO_CIS: Attagene CIS-FACTORIAL HepG2 Assay for human Forkhead box O (FoxO) (AID 2282943). The following applies: HepG2 Attagene cis-reporter, FoxO element, mRNA; actives raise or lower the signal. In outline: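 HepG2 cells transiently transfected with cis-promoter-driven multiple reporter transcription units; 24 h after chemical dosing, reporter mRNA quantified by RT-PCR, fluorescent primer extension, HpaI digestion and capillary electrophoresis. Bidirectional fitting versus DMSO baseline.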

Assay [6] is described as follows: ATG_GATA_CIS: Attagene CIS-FACTORIAL HepG2 Assay for human GATA Binding Protein (AID 2282944). The following applies: HepG2 GATA cis-element reporter, Attagene multiplex mRNA; actives raise or lower the signal. The method, boiled down:
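Transfected cis-reporter HepG2 cells were treated with chemicals for 24 hours. Total RNA was then converted to cDNA, amplified with reporter-specific primers and analysed by fluorescent capillary electrophoresis, using DMSO-treated wells as baseline.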

The nature of assay [7]: ATG_GLI_CIS: Attagene CIS-FACTORIAL HepG2 Assay for human Zinc Finger Protein GLI1 (AID 2282945). The conditions noted are these: HepG2, Attagene cis-factorial reporter mRNA, GLI element; actives raise or lower the signal. In outline: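 HepG2 cells transiently transfected with cis-promoter multiplexed reporter units report endogenous transcription factor activity. After 24 h chemical exposure, reporter mRNA was quantified by RT-PCR, 6-FAM labelling, HpaI digestion and capillary electrophoresis, with bidirectional fitting against DMSO.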

Assay [8] is described as follows: ATG_GRE_CIS: Attagene CIS-FACTORIAL HepG2 Assay for human Glucocorticoid Response Elements (GRE) (AID 2282947). The conditions noted are these: HepG2 GRE cis-reporter, Attagene multiplex mRNA; actives raise or lower the signal. The method, boiled down: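 HepG2, transient cis-reporter transfection, 24 h. Reporter mRNA: RT-PCR then CE, fluorescence. Fit both directions vs DMSO.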

Assay [9] is described as follows: ATG_ISRE_CIS: Attagene CIS-FACTORIAL HepG2 Assay for human Interferon Regulatory Factor 1 (IRF1) binding to an Interferon-Stimulated Response Element (ISRE) (AID 2282948). The conditions noted are these: HepG2 ISRE cis-reporter (Attagene), mRNA transcription readout; actives raise or lower the signal. In outline:
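Endogenous transcription factor activity read as reporter transcript abundance via RT-PCR and capillary electrophoresis. HepG2 cells transiently transfected, 24 h chemical exposure. Gain or loss fitted against DMSO baseline.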

Assay [10] is described as follows: ATG_M_32_CIS: Attagene CIS-FACTORIAL HepG2 Assay for M32 Transcription Factor (Internal Marker) (AID 2282949).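 Further: background control marker of the multiplexed CIS panel rather than a real target.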 The following applies: HepG2 Attagene cis-factorial M32 reporter, mRNA; actives raise or lower the signal. In outline:
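Transient MRTU transfection of HepG2; 24 h compound treatment; TriZol RNA, oligo(dT) RT, reporter PCR, 6-FAM primer extension, HpaI cut, CE. Gain/loss of signal vs DMSO.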

The target in assay [11] is Hypoxia-inducible factor 1-alpha (Homo sapiens) (UniProt Q16665). Nature of the assay: ATG_HIF1a_CIS: Attagene CIS-FACTORIAL HepG2 Assay for human Hypoxia Inducible Factor 1 (HIF1A) (AID 2282951). The conditions noted are these: HepG2 Attagene cis-factorial HIF1a reporter transcription; actives raise or lower the signal. In outline: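 Cis-element reporter constructs were transiently transfected into HepG2 cells, which were treated for 24 h; reporter RNA was reverse-transcribed, amplified, labelled and resolved by capillary electrophoresis.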

Assay [12] has as its target Hepatocyte nuclear factor 6 (Homo sapiens) (UniProt Q9UBC0). The assay can be described thus: ATG_HNF6_CIS: Attagene CIS-FACTORIAL HepG2 Assay for human Hepatocyte Nuclear Factor 6 (HNF6) (AID 2282952). The following applies: HepG2 Attagene cis-factorial HNF6 reporter transcription; actives raise or lower the signal. In outline:
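Readout: fluorescent reporter-transcript fragments resolved by capillary electrophoresis after RT-PCR, reflecting endogenous factor activity in transfected HepG2. Exposure 24 h. Gain or loss of signal fitted bidirectionally against DMSO.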

In assay [13] the target is Heat shock factor protein 1 (Homo sapiens) (UniProt Q00613). Nature of the assay: ATG_HSE_CIS: Attagene CIS-FACTORIAL HepG2 Assay for human Heat Shock Transcription Factor 1 (HSE) (AID 2282953). The following applies: HepG2 HSE cis-reporter, Attagene RNA transcription; actives raise or lower the signal. In outline:
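Liver-derived HepG2 cells carry transiently introduced multiple reporter units governed by cis promoters. Reporter RNA measured 24 h post-dose through reverse transcription, PCR amplification, fluorescent labelling and capillary electrophoresis, normalised to DMSO.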

The nature of assay [14]: ATG_MRE_CIS: Attagene CIS-FACTORIAL HepG2 Assay for human Metal Responsive Element (MRE) (AID 2282954). The following applies: HepG2 MRE cis-reporter transcription, Attagene multiplex; actives raise or lower the signal. In outline: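 Readout: capillary electrophoresis of 6-FAM-labelled, HpaI-digested RT-PCR reporter products. System: HepG2 cells carrying transient multiplexed cis reporters, dosed 24 h. Analysis: bidirectional fit, DMSO baseline.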

Assay [15] can be described thus: ATG_M_19_CIS: Attagene CIS-FACTORIAL HepG2 Assay for M19 Transcription Factor (Internal Marker) (AID 2282939). The following applies: HepG2 Attagene CIS-FACTORIAL M19 internal marker reporter; actives raise or lower the signal. The method, boiled down:
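Chemical-treated HepG2 (24 h) with MRTU constructs; reporter transcripts detected by fluorescent RT-PCR fragment analysis on capillary electrophoresis. Internal background marker, DMSO as baseline.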

Assay [16] is described as follows: ATG_M_06_CIS: Attagene CIS-FACTORIAL HepG2 Assay for M06 Transcription Factor (Internal Marker) (AID 2282950). The conditions noted are these: HepG2 Attagene CIS-FACTORIAL M06 internal marker reporter; actives raise or lower the signal. In outline: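 Cells (HepG2, transiently carrying cis-driven reporter units) receive chemical for 24 h before RNA isolation. Reporter cDNA is PCR-amplified, FAM-labelled by primer extension, HpaI-digested and sized on a capillary analyser.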

Assay [17] is described as follows: ATG_ERE_CIS: Attagene CIS-FACTORIAL HepG2 Assay for Estrogen Response Element (ERE) (AID 2282940). The conditions noted are these: HepG2 ERE cis-reporter, Attagene RNA transcript; actives raise or lower the signal. The method, boiled down:
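Human liver cells (HepG2) bearing transiently transfected, promoter-regulated reporter units were exposed 24 h. Reporter mRNA induction was detected by capillary electrophoresis of labelled RT-PCR products and fitted bidirectionally to DMSO.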

Assay [18] has as its target Bile acid receptor (Homo sapiens) (UniProt Q96RI1). The assay can be described thus: ATG_IR1_CIS: Attagene CIS-FACTORIAL HepG2 Assay for human Nuclear Receptor Subfamily 1 Group H Member 4 (NR1H4), IR1 submotif (AID 2282946). The conditions noted are these: IR1 reporter transcription, actives raise or lower the signal. In outline:
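Readout: reporter transcript levels by RT-PCR with fluorescent capillary electrophoresis, from HepG2 cells transiently transfected with multiplexed cis-regulated reporters and dosed 24 h. Gain- or loss-of-signal fitted versus DMSO negative control.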

A short description of assay [19]: ATG_PBREM_CIS: Attagene CIS-FACTORIAL HepG2 Assay for human Phenobarbital-responsive Enhancer Module (PBREM) (AID 2282955). The conditions noted are these: HepG2 PBREM cis-reporter, Attagene multiplexed transcription; actives raise or lower the signal. In outline: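 Multiplexed cis-reporter readout in human hepatoma HepG2 cells; PBREM-regulated transcript quantified after 24 h exposure by fluorescent RT-PCR fragment analysis. Signal changes up or down fitted relative to DMSO.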

Active and inactive are the calls of the source. How the source made its calls: active means hit-call score of the fitted dose curve at least 0.9, where 1 is the maximum; inactive means score below 0.9.

Bile acid receptor (Homo sapiens), sequence (Q96RI1 whole entry, looked up): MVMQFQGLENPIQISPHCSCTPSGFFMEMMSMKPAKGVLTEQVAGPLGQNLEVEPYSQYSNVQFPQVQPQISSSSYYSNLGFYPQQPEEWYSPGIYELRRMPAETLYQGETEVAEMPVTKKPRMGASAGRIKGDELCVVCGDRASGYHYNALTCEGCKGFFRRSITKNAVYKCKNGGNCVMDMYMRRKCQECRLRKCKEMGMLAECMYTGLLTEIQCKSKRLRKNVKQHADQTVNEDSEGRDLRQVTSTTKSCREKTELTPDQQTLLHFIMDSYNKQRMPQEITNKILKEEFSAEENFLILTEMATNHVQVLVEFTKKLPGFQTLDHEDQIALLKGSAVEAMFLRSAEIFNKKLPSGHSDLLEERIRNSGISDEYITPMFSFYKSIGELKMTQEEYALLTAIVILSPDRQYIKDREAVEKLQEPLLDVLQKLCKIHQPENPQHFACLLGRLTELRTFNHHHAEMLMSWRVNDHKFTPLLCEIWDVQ
Heat shock factor protein 1 (Homo sapiens), sequence (Q00613 whole entry, looked up): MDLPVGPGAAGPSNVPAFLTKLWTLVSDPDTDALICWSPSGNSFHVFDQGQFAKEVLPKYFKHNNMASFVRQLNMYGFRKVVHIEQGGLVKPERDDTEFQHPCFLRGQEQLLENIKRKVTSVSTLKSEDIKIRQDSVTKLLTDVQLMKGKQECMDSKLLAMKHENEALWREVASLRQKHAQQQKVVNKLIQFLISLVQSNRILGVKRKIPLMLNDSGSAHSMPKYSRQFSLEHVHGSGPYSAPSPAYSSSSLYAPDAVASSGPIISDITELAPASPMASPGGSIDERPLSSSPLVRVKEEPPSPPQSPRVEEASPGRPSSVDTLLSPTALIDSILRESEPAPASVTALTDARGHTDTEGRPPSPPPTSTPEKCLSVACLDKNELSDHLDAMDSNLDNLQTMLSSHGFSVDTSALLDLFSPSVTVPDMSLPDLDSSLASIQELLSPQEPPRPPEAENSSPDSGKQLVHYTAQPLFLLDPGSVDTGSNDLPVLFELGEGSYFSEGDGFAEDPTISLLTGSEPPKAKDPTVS
Hepatocyte nuclear factor 6 (Homo sapiens), sequence (Q9UBC0 whole entry, looked up, the tested form may be a part): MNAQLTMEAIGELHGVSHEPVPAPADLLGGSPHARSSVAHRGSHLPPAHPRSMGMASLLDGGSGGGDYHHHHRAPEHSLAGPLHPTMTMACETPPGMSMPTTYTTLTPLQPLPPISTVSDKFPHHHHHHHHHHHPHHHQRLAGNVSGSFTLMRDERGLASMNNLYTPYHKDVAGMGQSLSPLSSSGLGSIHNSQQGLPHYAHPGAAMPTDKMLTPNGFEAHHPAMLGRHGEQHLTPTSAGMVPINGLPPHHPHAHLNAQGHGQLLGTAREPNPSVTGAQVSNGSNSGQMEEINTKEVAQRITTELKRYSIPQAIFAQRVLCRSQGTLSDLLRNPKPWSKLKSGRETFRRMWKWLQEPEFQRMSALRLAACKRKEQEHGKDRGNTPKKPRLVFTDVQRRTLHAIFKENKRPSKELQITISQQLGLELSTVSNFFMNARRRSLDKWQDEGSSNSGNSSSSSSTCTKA
Hepatocyte nuclear factor 3-beta (Homo sapiens), sequence (Q9Y261 whole entry, looked up): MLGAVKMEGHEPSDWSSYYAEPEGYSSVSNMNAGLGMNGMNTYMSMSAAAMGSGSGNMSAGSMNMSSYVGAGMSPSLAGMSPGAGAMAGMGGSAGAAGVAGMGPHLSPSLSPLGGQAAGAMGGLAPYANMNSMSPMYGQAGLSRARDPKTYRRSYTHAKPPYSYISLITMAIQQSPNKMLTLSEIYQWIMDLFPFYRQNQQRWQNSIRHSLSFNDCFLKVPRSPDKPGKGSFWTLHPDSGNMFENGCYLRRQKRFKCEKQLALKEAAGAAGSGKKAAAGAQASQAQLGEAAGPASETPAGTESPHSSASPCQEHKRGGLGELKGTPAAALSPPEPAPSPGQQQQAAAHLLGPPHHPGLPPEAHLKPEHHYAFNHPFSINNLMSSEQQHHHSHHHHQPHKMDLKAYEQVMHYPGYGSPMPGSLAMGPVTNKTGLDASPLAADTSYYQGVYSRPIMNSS
Hypoxia-inducible factor 1-alpha (Homo sapiens), sequence (Q16665 whole entry, looked up): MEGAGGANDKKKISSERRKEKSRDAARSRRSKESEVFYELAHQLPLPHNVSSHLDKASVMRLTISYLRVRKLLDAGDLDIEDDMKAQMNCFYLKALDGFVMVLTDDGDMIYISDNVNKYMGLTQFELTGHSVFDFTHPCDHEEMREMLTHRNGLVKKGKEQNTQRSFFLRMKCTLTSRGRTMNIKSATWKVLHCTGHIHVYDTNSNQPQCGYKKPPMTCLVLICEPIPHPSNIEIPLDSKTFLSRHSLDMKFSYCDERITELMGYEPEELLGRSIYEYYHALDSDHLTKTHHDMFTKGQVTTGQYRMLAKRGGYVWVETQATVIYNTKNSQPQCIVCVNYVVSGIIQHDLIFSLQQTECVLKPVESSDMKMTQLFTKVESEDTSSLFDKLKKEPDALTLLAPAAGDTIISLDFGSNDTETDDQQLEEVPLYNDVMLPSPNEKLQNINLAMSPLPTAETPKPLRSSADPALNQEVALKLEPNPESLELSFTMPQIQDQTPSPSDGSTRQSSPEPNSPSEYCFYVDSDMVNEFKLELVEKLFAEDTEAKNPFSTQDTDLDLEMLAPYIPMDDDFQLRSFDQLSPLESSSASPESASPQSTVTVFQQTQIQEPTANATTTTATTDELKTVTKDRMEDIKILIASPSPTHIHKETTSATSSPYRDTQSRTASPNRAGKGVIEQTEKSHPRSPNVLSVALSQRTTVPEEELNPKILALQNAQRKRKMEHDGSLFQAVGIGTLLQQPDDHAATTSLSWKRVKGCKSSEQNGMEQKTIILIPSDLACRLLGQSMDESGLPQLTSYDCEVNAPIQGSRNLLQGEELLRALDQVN

As to `[Ca+2]`, the outcome in assay [1], in assay [2], in assay [3], in [4], in assay [5] and in assay [6] was inactive. For the same compound, the call in assay [7], in assay [8], in [9], in assay [10], in assay [11] and in assay [12] was inactive. The result in assay [13] and in [14] was inactive.
Regarding `CCCOCC(C)O` (centres undefined), the outcome in assay [1], in [2], in [15], in assay [4], in assay [5] and in [6] was inactive. Besides, the call in assay [7], in assay [9], in assay [10], in assay [16], in assay [12] and in assay [13] was inactive. Further, the compound was classed as inactive in [14]. Besides, the AC50 in [11] is 24.8 µM (active).
With `Nc1ccc(S(=O)(=O)O)c(N)c1`, the outcome in assay [1], in assay [2], in assay [15], in [17], in [3] and in assay [4] was inactive. Also, the compound was called inactive in assay [5], in [6], in assay [7], in assay [8], in assay [9] and in assay [10]. In addition, the compound was classed as inactive in [11], in [12], in assay [13] and in assay [14].
On to `C#C[C@]1(O)CC[C@H]2[C@@H]3CCC4=Cc5oncc5C[C@]4(C)[C@H]3CC[C@@]21C`, for which the AC50 is 53.8 µM (active) in assay [1]; 21.9 µM (active) in assay [2]; 830 nM (active) in assay [17]; 60.4 µM (active) in assay [5]; 54.6 µM (active) in assay [6]; 23.5 µM (active) in [18]. In addition, the half-maximal activity concentration (AC50) in assay [9] is 31.2 µM (active); in assay [12] it was 60.9 µM (active); in assay [13], 58.2 µM (active); in [14], 27.3 µM (active); in assay [19], 5.83 µM (active). In addition, the compound was called inactive in assay [15], in assay [4], in [8] and in [10].
On to `CC(=O)Nc1ccc(CC(=O)O)cc1`, for which the outcome in assay [1], in [2], in assay [15], in assay [17], in assay [3] and in assay [4] was inactive. Moreover, the call in assay [5], in assay [6], in [8], in [9], in assay [10] and in assay [16] was inactive. Further, the outcome in assay [11], in [12], in assay [13], in assay [14] and in assay [19] was inactive.
Consider `Sc1nc(S)nc(S)n1`, for which the result in assay [1], in assay [2], in [3], in assay [4], in [5] and in [6] was inactive. The compound was called inactive in assay [7], in assay [18], in [9], in assay [10], in [16] and in assay [11]. The compound was classed as inactive in [12], in [13] and in assay [14].
Take `CC1=CC(=O)NS(=O)(=O)O1`: the outcome in [1], in [2], in [15], in assay [3], in [4] and in assay [5] was inactive. Also, the outcome in assay [6], in [7], in assay [18], in [8], in assay [9] and in assay [10] was inactive. Moreover, the result in assay [16], in assay [11], in assay [12], in assay [13], in assay [14] and in assay [19] was inactive.
